Measurements published in PubChem BioAssay.

These molecules were tested on XIP peptide (Xip251-270) binding (assay: small-molecule binders of XIP peptide, primary screen, biochemical, small-molecule microarray, fluorescence 635/667 nm, 0.1 µg/mL protein (AID 1182)). Details: fluorescent protein binding, 635 nm, higher = more signal, called active from +8 up or from −8 down.

Composite z-score, inactive:
COC(=O)[C@@]1(Cc2ccccc2)[C@H]2c3cc(C(=O)N(C)C)n(Cc4nc5ccccc5[nH]4)c3C[C@H]2CN1C(=O)c1ccccc1 0.857
CC(C)C(=C=CC[C@H](O)c1cccc(OCCO)c1)C[C@H](O)c1ccccn1 0.549
COc1ccc(CCNC(=O)[C@@H]2c3ccccc3C(=O)N(C(C)C)[C@H]2c2ccc(CO)cc2)cc1 -0.343
COCCOC(=O)N1C(=O)[C@@]2(c3cc(C#CCNC(N)=O)ccc31)[C@H](C(=O)Nc1nc3ccccc3s1)[C@H]1C(=O)O[C@H](c3ccccc3)[C@H](c3ccccc3)N1[C@@H]2c1ccc(O)cc1 -0.0637
O=C(c1ccccc1)N1Cc2ccccc2C[C@@]2(N=C(c3ccc(OCCCO)cc3)O[C@H]2c2ccccc2)C1=O 0.742
CC(=O)NCCCC[C@@H]1NC(=O)[C@H]2C[C@@H](C(=O)NCCCCCN)[C@@H](c3ccc(O)cc3)N2C1=O 0.222
COc1ccc(NN2C(C(O)c3ccc(F)cc3)C=CC3C(=O)N(C4CCCCC4)C(=O)C32)cc1 (stereo unspecified) 0.331
C=C(COC)C(=O)CC[C@@H](OC(=O)c1ccccc1-c1ccccc1C(=O)O)c1ccccc1OCCO 0.106
COc1ccc(C(O)C2C=CC3C(=O)N(C)C(=O)C3N2Nc2ccccc2)cc1 (stereo unspecified) 0.488
C=CCOC(=O)[C@H]1[C@@H]2C(=O)O[C@@H](c3ccccc3)[C@@H](c3ccccc3)N2[C@@H](c2ccc(OCCOC(=O)[C@H]3C[C@H]4C(=O)NCC(=O)N4[C@H]3c3ccc(O)cc3)cc2)[C@]12C(=O)Nc1ccccc12 0.758
CN1C2C=C(c3ccc(CO)cc3)C(C3C(=O)N(C(N)=O)C(=O)C32)C1C1CC1 (stereo unspecified) -0.313
C=CCNC(=O)[C@H]1[C@@H]2C(=O)O[C@@H](c3ccccc3)[C@@H](c3ccccc3)N2[C@@H](c2ccc(OCCO)cc2)[C@]12C(=O)Nc1ccc(C#Cc3ccc(OC)cc3)cc12 0.43
O=C(N1CCOCC1)[C@]1(CCS(=O)(=O)c2ccccc2)N=C(c2ccc(OCCCO)cc2)O[C@@H]1c1ccccc1 1.24
Cc1c(NC(=O)/C(C#N)=C/C=C/c2ccc([N+](=O)[O-])cc2)c(=O)n(-c2ccccc2)n1C 1.97
COC(=O)C(CC#Cc1ccc2c(c1)[C@]1(C(=O)N2)[C@H](c2ccccc2OCCO)N2[C@H](c3ccccc3)[C@H](c3ccccc3)OC(=O)[C@H]2[C@@H]1C(=O)N1CCN(c2ncccn2)CC1)C(=O)OC -0.0996
C[C@]1(C(=O)NC2CC2)c2ccccc2C(=O)N(Cc2cc(F)cc(C(F)(F)F)c2)[C@H]1c1ccc(CO)cc1 0.431
[N-]=[N+]=NCc1ccccc1C[C@@]1(C(N)=O)N=C(c2ccc(OCCCO)cc2)O[C@@H]1c1ccccc1N=[N+]=[N-] 0.497
C=C(COC)C(=O)CC[C@H](OC(C)=O)c1ccc(CO)o1 -0.153
CCCCC=C[C@@H](NC(=O)C(C)(C)C)c1ccccc1 1.38
O=C1NC(=O)C2C1C=CC(C(O)C(c1ccccc1)c1ccccc1)N2Nc1ccccn1 (stereo unspecified) 0.21
CCOC(=O)C[C@H]1[C@H](OC(=O)c2ccc(-c3ccccc3)cc2)[C@@H](NC(=O)C2CCCCC2)c2cc(OCCCO)ccc2N1C(=O)Cc1ccc(OC)cc1 -0.344
C=CCOC(=O)[C@H]1[C@@H]2C(=O)O[C@@H](c3ccccc3)[C@@H](c3ccccc3)N2[C@@H](c2ccc(OCCOC(=O)[C@H]3C[C@H]4C(=O)NCC(=O)N4[C@H]3c3cccc(OCCO)c3)cc2)[C@]12C(=O)Nc1ccc(I)cc12 0.585
CC1CC/C=C\[C@H]2OC34C=CCN(C(C)C)C(=O)[C@H]3N(C(C)CO)C(=O)[C@@H]4C2C(=O)O1 (stereo partly specified) -0.275
COCCOC(=O)N1C(=O)[C@@]2(c3cc(C#CCNC(N)=O)ccc31)[C@H](C(N)=O)[C@H]1C(=O)O[C@H](c3ccccc3)[C@H](c3ccccc3)N1[C@@H]2c1ccc(O)cc1 0.201
[N-]=[N+]=NCc1ccccc1[C@H]1OC(c2ccc(OCCCO)cc2)=N[C@@]1(Cc1ccccc1N=[N+]=[N-])C(=O)O 0.107
COc1cccc(C)c1NC(=O)O[C@H]1[C@H](OC(=O)Nc2ccc3c(c2)OCO3)[C@H](OC(=O)Nc2ccc3c(c2)OCO3)[C@@H](OC)O[C@@H]1CO 0.574
CN(C)CCCC[C@@H]1NC(=O)[C@H]2C[C@@H](C(=O)NCCCCCCNC(=O)CS)[C@@H](c3cccc(OCCO)c3)N2C1=O 0.305
CCCC[C@@H](O)C1=C(C)Cn2c(=O)n(-c3ccccc3)c(=O)n2[C@H]1CO -0.387
C=CCN1C(=O)[C@]2(O[C@H](CCO)[C@@H]([Si](C)(C)c3ccc(OC)cc3)[C@@H]2C)c2cc(N3C(=O)c4ccccc4Oc4ccccc43)ccc21 0.297
COC(=O)[C@@]1(Cc2ccc(F)cc2)[C@H]2c3cc(C(=O)N4CCCC4)n(C[C@H](O)CO)c3C[C@H]2CN1C(=O)c1ccccc1 1.17
CN1C(=O)C2C(C1=O)C1C=C(CCCO)C2C(C2CC2)N1C (stereo unspecified) 0.58
C=CCOC(=O)[C@H]1[C@@H]2C(=O)O[C@@H](c3ccccc3)[C@@H](c3ccccc3)N2[C@@H](c2ccc(OCCOC(=O)[C@@H]3C[C@@H]4C(=O)N[C@@H](Cc5ccccc5)C(=O)N4[C@@H]3c3ccc(O)cc3)cc2)[C@]12C(=O)Nc1ccc(I)cc12 1.12
[N-]=[N+]=Nc1ccccc1C[C@@]1(C(=O)NCC(O)CO)N=C(c2ccc(OCCCO)cc2)O[C@@H]1c1ccccc1N=[N+]=[N-] (stereo partly specified) 0.0609
COc1ccc(CCNC(=O)[C@@]2(C)c3ccccc3C(=O)N(Cc3ccc(OC(F)(F)F)cc3)[C@H]2c2ccc(CO)cc2)cc1 1.06
CCOC(=O)C1=CC[C@@H](c2ccccc2)N(S(=O)(=O)c2ccc(C)cc2)[C@@H]1C#N 0.216
[N-]=[N+]=NCc1ccccc1[C@H]1OC(c2ccc(OCCCO)cc2)=N[C@@]1(Cc1ccccc1N=[N+]=[N-])C(=O)N1CCOCC1 -0.185
